In PubChem BioAssay AID1117361 (Southern Research Institute, 2015):
Hit rate of the full screen: of about 3,600 compounds, about 900 (25%) were called active. A selection follows. Potency and affinity values are given separately. Unmarked numbers belong to inactive results. No rule for the calls is given here.

target: Protein Tat (Human immunodeficiency virus type 1 group M subtype B (isolate HXB2)) (UniProt P04608); experiment: HIV-1 Tat–TAR interaction blockers – biochemical, fluorescence polarization, FAM-labeled TAR RNA, counter-screen for Vif-APOBEC3G degradation inhibitor project, dose response (AID 1117361); settings: Tat-TAR RNA binding; series mostly up to 100 µM; inhibition: at the top concentration

| SMILES | inhibition [%] | outcome |
| --- | --- | --- |
| CCOc1ccc(C2=[N+]([O-])C(C)(C)N(O)C2(C)C)cc1 | 3.41 |  |
| CCCCn1nnc(NC(=O)c2ccc(-c3cccc(Cl)c3)o2)n1 | 0.68 |  |
| CC1(C)CC(=O)c2cc(OCC(=O)NCc3cccnc3)ccc2O1 | 8.11 |  |
| CCOC(=O)/C(=C\c1ccccc1)NC(=O)c1ccccc1 |  | inactive |
| CCOC(=O)/C(=C/c1c2ccccc2cc2ccccc12)NC(=O)c1ccccc1 | 3.38 |  |
| COc1ccc(S(=O)(=O)NCc2ccccn2)cc1 | 4.05 |  |
| Cc1cccc(C)c1NS(=O)(=O)c1c(C)[nH]c(=O)[nH]c1=O | 6.14 |  |
| COc1ccc(CNc2ncnc(N)n2)cc1 | 5.41 |  |
| CCCC(=O)Nc1ccccc1NC(C)=O | 4.05 |  |
| CC(C)CC(NC(=O)CCl)c1ccccc1 (stereo not drawn) |  | inactive |
| CCN(CC)C(=O)CSCC(=O)Nc1ccccc1 | 2.03 |  |
| CCOC(=O)c1ccc(NC(=O)CSc2nnc(Cc3cccs3)n2C)cc1 | 4.77 |  |
| O=C(c1c(F)cccc1F)N(Cc1ccccn1)C1CCCC1 |  | inactive |
| O=C(CCn1c(=O)c2ccccc2n(CC(=O)NCCC2=CCCCC2)c1=O)NCc1ccco1 | 16.4 |  |
| O=C(NCCc1ccc(Cl)cc1)C1CCN(C(=O)c2sccc2-n2cccc2)CC1 | 10.2 |  |
| COc1cc(C(O)P(=O)(OCC(C)C)OCC(C)C)cc(OC)c1OC (stereo not drawn) |  | inactive |
| Cc1ccc(CNC(=O)C2c3ccccc3C(=O)N3CCc4ccccc4C23)o1 (stereo not drawn) | 10.9 |  |
| CN1CCN(C(=O)c2ccc(N(C)S(=O)(=O)c3cccs3)cc2)CC1 |  | inactive |
| Cc1ccc(CSC2=Nc3sccc3C3=NC(=O)CN23)cc1 | 25.9 |  |
| COCC(=O)NCCc1nc2ccccc2[nH]1 | 2.03 |  |
| COCCn1c(N2CCN(c3ccc(OC)cc3)CC2)nc2c1c(=O)[nH]c(=O)n2C |  | inactive |
| CCCn1c(NC(=O)c2ccco2)nc2ccccc21 |  | inactive |
| CCn1c(=N)n(CC(=O)c2ccc(OC)cc2)c2ccccc21 |  | inactive |
| CC(=O)c1sc(NC(=O)C2CCN(C(=O)c3ccccc3C)CC2)nc1-c1ccccc1 | 19 |  |
| COc1ccc2oc(C(F)(F)C(F)(F)F)cc(=O)c2c1 | 8.87 |  |

| SMILES | inhibition [%] | outcome |
| --- | --- | --- |
| O=C(CN1CCC(NC(=O)c2cccc(F)c2)CC1)NCc1ccccc1F | 13.6 |  |
| CCN(CC)C(=O)CN1C(=O)C2(NC(=O)c3ccccc3N2)c2ccccc21 (stereo not drawn) |  | inactive |
| Cc1ccc(OC(=O)COc2ccccc2)c(-n2nc3ccccc3n2)c1 | 1.36 |  |
| O=C(NCc1ccncc1)c1ccc(Cn2cc(C(F)(F)F)ccc2=O)cc1 |  | inactive |
| CC(OC(=O)c1cccs1)C(=O)NCc1ccco1 (stereo not drawn) | 3.38 |  |
| CCc1ccc(NS(=O)(=O)c2cccs2)cc1 | 8.11 |  |
| COc1cccc(-c2nnc(SCC(=O)OC(C)C)n2N)c1 | 1.35 |  |
| O=C(c1ccco1)N(Cc1ccco1)c1ccc(O)cc1 |  | inactive |
| O=C(c1ccco1)N(Cc1ccc([N+](=O)[O-])cc1)c1ccc(Cl)cc1 |  | inactive |
| O=C(Cn1ncc(Cl)c(Cl)c1=O)c1ccc2c(c1)OCCO2 |  | inactive |
| CCCCCCC(=O)N(O)C1CC(=O)N(c2ccc(Br)cc2)C1=O (stereo not drawn) | 9.55 |  |
| Nc1nc(SCC(=O)OCc2ccccc2)[nH]c(=O)c1NC(=O)c1ccco1 | 0.68 |  |
| COc1cc(N2C(=O)C=CC2=O)ccc1N1C(=O)C=CC1=O | 9.02 |  |
| O=S(=O)(N1CCCCC1)N1CCN(c2ccccc2F)CC1 | 7.43 |  |
| COc1ccc(CCN2C(=O)c3cccnc3C2=O)cc1OC | 4.09 |  |
| COc1ccc(Nc2ncc(F)c(N3CCOCC3)n2)cc1 |  | inactive |
| NS(=O)(=O)c1ccc(CCNC2CC(=O)N(Cc3ccccc3)C2=O)cc1 (stereo not drawn) |  | inactive |
| O=C1CC(Nc2ccc(N3CCOCC3)cc2)C(=O)N1CCc1ccccc1 (stereo not drawn) |  | inactive |
| CCNC(=O)CC1C(=O)N(c2ccc(C)cc2)C(=O)N1CCc1ccc(OC)c(OC)c1 (stereo not drawn) | 6.82 |  |
| CN1CCN(/C=C(\C#N)S(=O)(=O)c2ccc(Cl)cc2)CC1 | 25.6 |  |
| S=C(NCc1ccccn1)Nc1ccc(Cl)c(Cl)c1 |  | inactive |
| O=C(NCc1ccc(F)cc1)C1CCC(CNc2c(N3CCCCC3)c(=O)c2=O)CC1 (stereo not drawn) |  | inactive |
| Cc1cc(C)cc(N(CC(=O)NCc2cccnc2)S(C)(=O)=O)c1 | 14.2 |  |
| CCSc1nnc(NC(=O)c2cccc3ccccc23)s1 | 5.41 |  |
| Cc1ccc(C(C)C)c(OCCN(C)C)c1 | 0.68 |  |

| SMILES | inhibition [%] | outcome |
| --- | --- | --- |
| Cc1cc(C)cc(CC2CC(=O)N(c3ccc4c(c3)OCCO4)C2=O)c1 (stereo not drawn) |  | inactive |
| COc1ccc(C2OC(=O)CC2C(=O)N2CCN(c3cc(Cl)ccc3C)CC2)cc1OC (stereo not drawn) |  | inactive |
| CCOC(=O)C(C#N)(Cc1ccc2ccccc2n1)Cc1ccc2ccccc2n1 | 1.67 |  |
| Cc1ccccc1NS(=O)(=O)c1ccc2[nH]cc(C(=O)N(C)Cc3ccco3)c(=O)c2c1 |  | inactive |
| CC1CCCCN1CCCNC(=O)C1CCN(c2nc3ccccc3o2)CC1 (stereo not drawn) | 2.7 |  |
| CCN(CC)c1ccc(NC(=O)c2ccco2)cc1 |  | inactive |
| COc1ccccc1CNCC(=O)Nc1ccc(N2CCOCC2)cc1 | 6.6 |  |
| CCOc1ccc(Cl)cc1S(=O)(=O)N1CCN(c2ccc(F)cc2)CC1 | 10.8 |  |
| O=C(Nc1ccc(COc2ccccc2)cc1)Oc1ccccc1N1CCOCC1 |  | inactive |
| O=C1CC(NCc2ccco2)C(=O)N1CCc1ccccc1 (stereo not drawn) | 2.34 |  |
| COc1ccccc1N1C(=O)CC(Sc2nccc(C)n2)C1=O (stereo not drawn) | 7.5 |  |
| O=C(CSc1ccc(Cl)cc1)c1ccco1 |  | inactive |
| O=[N+]([O-])c1ccc(-c2c[nH]c(=S)[nH]2)cc1 | 27.2 |  |
| CC1(C)OC(=O)C(=CNC(Cc2c[nH]c3ccccc23)C(=O)O)C(=O)O1 (stereo not drawn) | 2.05 |  |
| CC(C)(C)c1ccc(OCC(=O)NCCN2CCCC2)cc1 | 7.43 |  |
| Cc1ccc(S(=O)(=O)N2CCOCC2)cc1C(=O)Nc1nc2ccccc2[nH]1 | 15.7 |  |
| CC(NC(=O)c1ccco1)C1CCCO1 (stereo not drawn) |  | inactive |
| CC1(C)Cc2c(cnn2-c2ccccc2)C(NC(=O)CCCN2CCCCC2=O)C1 (stereo not drawn) |  | inactive |
| O=S(=O)(NCc1cn2ccsc2n1)c1cccs1 | 0.68 |  |
| Nc1cccc2c1C(=O)N(C(=O)/C=C/c1cccc(Br)c1)C2=O | 19 |  |
| COc1ccc(NC(=O)O/N=C/c2ccccc2Cl)cc1 | 3.3 |  |
| Cc1ccc(OCC(=O)NNC(=O)CCc2ccccc2)cc1 |  | inactive |
| Cc1ccc(S(=O)(=O)N/N=C/c2ccc(OCC(=O)Nc3ccccc3Cl)cc2)cc1 | 7.43 |  |
